Four compounds from PubChem BioAssay (NCATS) can be followed below.

Activity calls are given as the source filed them. The call rests on the fitted dose curve; in most records, active means well fitted curve in the direction sought with a large enough effect; inconclusive means small, poorly fitted or top-dose-only effect, or another doubt; inactive means no such curve, though single readings can be large; an effect the other way counts as inactive or inconclusive.

Alpha-galactosidase (Coffea arabica), sequence (Q42656 whole entry, looked up): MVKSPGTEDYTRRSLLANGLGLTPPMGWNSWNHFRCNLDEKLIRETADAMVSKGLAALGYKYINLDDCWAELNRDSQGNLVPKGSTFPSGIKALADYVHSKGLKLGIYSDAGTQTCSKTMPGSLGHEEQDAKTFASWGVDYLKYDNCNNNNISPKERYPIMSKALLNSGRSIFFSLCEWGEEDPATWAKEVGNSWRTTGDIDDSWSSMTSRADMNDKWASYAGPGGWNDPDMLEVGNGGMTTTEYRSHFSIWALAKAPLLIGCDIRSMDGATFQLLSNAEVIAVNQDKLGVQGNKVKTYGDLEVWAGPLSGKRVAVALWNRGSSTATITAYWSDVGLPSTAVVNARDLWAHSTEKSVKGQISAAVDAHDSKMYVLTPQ

One test deals with Alpha-galactosidase (Coffea arabica) (UniProt Q42656). As to the kind of experiment: Counterscreen for Glucocerebrosidase Inhibitors: qHTS Assay for Coffee Bean alpha-Galactosidase at pH 4.5 (AID 957). The following applies: purified coffee bean alpha-galactosidase, fluorogenic substrate; series mostly up to 76.9 µM. The gist of the method:
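Fluorogenic read-out: 4-methylumbelliferone at Ex 365/Em 440 nm after NaOH/glycine stop (pH 10). Enzyme 2 nM, 4-MU-alpha-galactoside 80 uM, citrate buffer pH 4.5, 20 min RT; normalized to no-enzyme and enzyme controls.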
(In general: A counterscreen serves to expose hits that act by an unwanted route or on another target.)
Turning to `CC(=O)[C@@H]1CC[C@@H]2[C@@H]3CC=C4C[C@H](OS(=O)(=O)O)CC[C@@]4(C)[C@H]3CC[C@]21C`, the compound was classed as inactive.

Turning to `O[Si@](CCCN1CCCCC1)(c1ccc(F)cc1)C1CCCCC1`, the result was inactive.

In the case of `Clc1ccc(C(c2ccc(Cl)cc2)n2cc[n+](C[C@@H](OCc3ccc(Cl)cc3Cl)c3ccc(Cl)cc3Cl)c2)cc1`, the outcome was inactive.

The next test shares this target. The test is described as follows: Counterscreen for Glucocerebrosidase Inhibitors: qHTS Assay for Coffee Bean alpha-Galactosidase at pH 5.9 (AID 998). As to conditions: coffee bean alpha-galactosidase enzyme assay; series mostly up to 76.9 µM. The essentials:
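Fluorogenic 4-MU substrate hydrolysis, 80 uM substrate and 2 nM coffee bean alpha-galactosidase, pH 5.9 citrate buffer, 20 min at room temperature, then NaOH/glycine stop. Titration 0.7 nM–77 uM, normalized to no-enzyme and enzyme controls, AC50 via Hill equation.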
As for `CC(=O)[C@@H]1CC[C@@H]2[C@@H]3CC=C4C[C@H](OS(=O)(=O)O)CC[C@@]4(C)[C@H]3CC[C@]21C`, the result was inactive.

Regarding `O[Si@](CCCN1CCCCC1)(c1ccc(F)cc1)C1CCCCC1`, the call was inactive.

Consider `O=c1[nH]c(=O)n([C@H]2C[C@H](O)[C@H](CO)O2)cc1/C=C\Br`, for which the compound was classed as inactive.

As to `Clc1ccc(C(c2ccc(Cl)cc2)n2cc[n+](C[C@@H](OCc3ccc(Cl)cc3Cl)c3ccc(Cl)cc3Cl)c2)cc1`, the compound was classed as inactive.
